Assays:
Experiment in all cases: DAPPL (digital affinity profiling via proximity ligation, sequencing); 10 mM Tris-HCl pH 7.5, 50 mM NaCl, 1 mM DTT, 4% glycerol, room temperature, 30 min; GST-TFs on glutathione beads, 16-mer random dsDNA library, 0.1% formaldehyde crosslink after washing; high values mean tight binding
FLI1 = target: T1, FLI1 (Homo sapiens, UniProt Q01543 1-452); settings: protein: recombinant; tags: N-terminal GST; dsDNA, one strand shown
T1 sequence: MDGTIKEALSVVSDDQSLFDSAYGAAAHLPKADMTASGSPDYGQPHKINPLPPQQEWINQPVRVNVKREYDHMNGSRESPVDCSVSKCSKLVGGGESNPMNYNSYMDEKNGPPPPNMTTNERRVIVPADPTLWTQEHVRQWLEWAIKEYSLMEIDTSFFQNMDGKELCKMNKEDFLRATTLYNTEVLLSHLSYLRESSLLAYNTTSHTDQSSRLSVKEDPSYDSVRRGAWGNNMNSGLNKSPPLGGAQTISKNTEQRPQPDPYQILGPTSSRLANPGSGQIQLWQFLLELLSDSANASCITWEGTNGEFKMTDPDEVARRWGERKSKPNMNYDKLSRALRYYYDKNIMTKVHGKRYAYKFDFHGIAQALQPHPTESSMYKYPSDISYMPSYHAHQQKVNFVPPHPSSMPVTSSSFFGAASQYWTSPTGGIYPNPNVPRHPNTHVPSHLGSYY
Outline: (§1)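 GST fusions of human transcription factors were expressed in yeast and captured with glutathione beads. Once given DNA barcodes and pooled alongside a tag-only sample, they were incubated for 30 min at room temperature with 200 nmole of a random double-stranded 16-mer DNA library in Tris/NaCl/DTT/glycerol buffer, then washed, crosslinked (0.1% formaldehyde), proximity-ligated, PCR-amplified and sequenced on an Illumina NextSeq500. The binding signal of each hexamer is its read frequency for a factor divided by its frequency for the tag-only sample.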

ELK1 = target: T2, ELK1 (Homo sapiens, UniProt P19419 1-428); settings: protein: recombinant; tags: N-terminal GST; dsDNA, one strand shown
T2 sequence: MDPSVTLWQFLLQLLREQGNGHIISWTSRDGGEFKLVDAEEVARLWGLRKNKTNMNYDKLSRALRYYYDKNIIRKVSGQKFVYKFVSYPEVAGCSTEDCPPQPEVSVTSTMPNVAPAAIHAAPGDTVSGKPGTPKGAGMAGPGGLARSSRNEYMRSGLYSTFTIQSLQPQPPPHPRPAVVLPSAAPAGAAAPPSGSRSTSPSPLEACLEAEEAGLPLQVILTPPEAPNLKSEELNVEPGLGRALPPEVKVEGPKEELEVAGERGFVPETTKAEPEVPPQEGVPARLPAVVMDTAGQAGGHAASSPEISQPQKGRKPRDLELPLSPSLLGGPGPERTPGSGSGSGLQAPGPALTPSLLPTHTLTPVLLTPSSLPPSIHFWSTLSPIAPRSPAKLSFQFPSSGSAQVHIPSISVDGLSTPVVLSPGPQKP
Outline: as §1

GABPA = target: T3, GABPA (Homo sapiens, UniProt Q06546 1-454); settings: protein: recombinant; tags: N-terminal GST; dsDNA, one strand shown
T3 sequence: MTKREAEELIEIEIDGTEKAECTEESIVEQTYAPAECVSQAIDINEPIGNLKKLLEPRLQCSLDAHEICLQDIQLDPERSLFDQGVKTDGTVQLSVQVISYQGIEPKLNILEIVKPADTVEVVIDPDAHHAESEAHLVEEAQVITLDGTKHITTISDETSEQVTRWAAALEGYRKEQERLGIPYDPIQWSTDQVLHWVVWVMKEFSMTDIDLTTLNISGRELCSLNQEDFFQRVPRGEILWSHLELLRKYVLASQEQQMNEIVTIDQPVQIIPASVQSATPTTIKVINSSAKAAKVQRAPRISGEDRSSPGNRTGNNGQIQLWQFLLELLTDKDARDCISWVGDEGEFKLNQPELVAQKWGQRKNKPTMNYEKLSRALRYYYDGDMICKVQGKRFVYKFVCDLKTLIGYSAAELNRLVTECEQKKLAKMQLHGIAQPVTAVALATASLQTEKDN
Outline: as §1

ERG = target: T4, ERG (Homo sapiens, UniProt P11308 1-479); settings: protein: recombinant; tags: N-terminal GST; dsDNA, one strand shown
T4 sequence: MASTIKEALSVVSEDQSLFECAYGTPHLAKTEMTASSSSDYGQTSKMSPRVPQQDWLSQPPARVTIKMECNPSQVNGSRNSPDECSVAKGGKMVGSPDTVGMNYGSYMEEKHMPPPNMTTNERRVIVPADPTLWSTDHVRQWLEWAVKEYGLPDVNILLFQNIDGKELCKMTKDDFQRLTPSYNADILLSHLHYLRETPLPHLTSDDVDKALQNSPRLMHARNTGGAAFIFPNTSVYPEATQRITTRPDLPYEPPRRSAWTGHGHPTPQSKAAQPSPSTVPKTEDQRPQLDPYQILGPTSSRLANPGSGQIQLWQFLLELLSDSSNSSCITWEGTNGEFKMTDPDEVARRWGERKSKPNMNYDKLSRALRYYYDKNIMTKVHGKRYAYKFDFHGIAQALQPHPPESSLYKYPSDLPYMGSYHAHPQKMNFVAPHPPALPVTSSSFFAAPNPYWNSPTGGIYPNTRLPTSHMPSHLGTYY
Outline: as §1

ELF1 = ELF1 (Homo sapiens, UniProt P32519 1-619); settings: protein: recombinant; tags: N-terminal GST; dsDNA, one strand shown
Outline: as §1

EHF = target: T5, EHF (Homo sapiens, UniProt Q9NZC4 1-300); settings: protein: recombinant; tags: N-terminal GST; dsDNA, one strand shown
T5 sequence: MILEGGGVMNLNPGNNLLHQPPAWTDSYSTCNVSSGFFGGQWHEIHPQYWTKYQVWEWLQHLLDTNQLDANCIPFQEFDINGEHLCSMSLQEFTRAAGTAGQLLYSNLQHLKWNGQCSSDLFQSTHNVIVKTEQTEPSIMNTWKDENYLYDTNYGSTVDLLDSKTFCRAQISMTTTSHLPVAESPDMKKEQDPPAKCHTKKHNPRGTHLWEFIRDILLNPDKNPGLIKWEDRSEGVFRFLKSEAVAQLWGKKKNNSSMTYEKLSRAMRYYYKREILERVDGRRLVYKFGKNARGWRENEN
Outline: as §1

SPI1 = SPI1 (Homo sapiens, UniProt P17947 1-270); settings: protein: recombinant; tags: N-terminal GST; dsDNA, one strand shown
Outline: as §1

SPIB = SPIB (Homo sapiens, UniProt Q01892 1-262); settings: protein: recombinant; tags: N-terminal GST; dsDNA, one strand shown
Outline: as §1

ELK3 = target: T6, ELK3 (Homo sapiens, UniProt P41970 1-407); settings: protein: recombinant; tags: N-terminal GST; dsDNA, one strand shown
T6 sequence: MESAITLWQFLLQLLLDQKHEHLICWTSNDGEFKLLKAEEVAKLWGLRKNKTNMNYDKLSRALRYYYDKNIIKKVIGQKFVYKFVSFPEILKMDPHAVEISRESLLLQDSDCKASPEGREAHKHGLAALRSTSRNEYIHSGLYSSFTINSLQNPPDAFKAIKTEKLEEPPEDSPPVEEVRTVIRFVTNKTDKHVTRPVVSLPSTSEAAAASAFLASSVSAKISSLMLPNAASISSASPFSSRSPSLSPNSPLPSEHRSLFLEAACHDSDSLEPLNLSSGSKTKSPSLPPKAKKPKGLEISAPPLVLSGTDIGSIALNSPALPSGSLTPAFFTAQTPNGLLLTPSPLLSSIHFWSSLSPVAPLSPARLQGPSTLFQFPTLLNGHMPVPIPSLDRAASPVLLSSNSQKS
Outline: as §1

FEV = target: T7, FEV (Homo sapiens, UniProt Q99581 1-238); settings: protein: recombinant; tags: N-terminal GST; dsDNA, one strand shown
T7 sequence: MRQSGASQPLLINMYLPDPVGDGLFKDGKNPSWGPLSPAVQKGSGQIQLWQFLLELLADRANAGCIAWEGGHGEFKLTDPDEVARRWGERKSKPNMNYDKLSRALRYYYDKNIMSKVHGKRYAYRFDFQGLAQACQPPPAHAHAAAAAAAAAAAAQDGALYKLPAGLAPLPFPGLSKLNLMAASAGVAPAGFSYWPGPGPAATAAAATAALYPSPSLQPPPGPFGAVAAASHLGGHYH
Outline: as §1

ETV5 = ETV5 (Homo sapiens, UniProt P41161 1-510); settings: protein: recombinant; tags: N-terminal GST; dsDNA, one strand shown
Outline: as §1

HSF1 = HSF1 (Homo sapiens, UniProt Q00613 1-529); settings: protein: recombinant; tags: N-terminal GST; chain copies: 3; dsDNA, one strand shown
Outline: as §1

SPIC = target: T8, SPIC (Homo sapiens, UniProt Q8N5J4 1-248); settings: protein: recombinant; tags: N-terminal GST; dsDNA, one strand shown
T8 sequence: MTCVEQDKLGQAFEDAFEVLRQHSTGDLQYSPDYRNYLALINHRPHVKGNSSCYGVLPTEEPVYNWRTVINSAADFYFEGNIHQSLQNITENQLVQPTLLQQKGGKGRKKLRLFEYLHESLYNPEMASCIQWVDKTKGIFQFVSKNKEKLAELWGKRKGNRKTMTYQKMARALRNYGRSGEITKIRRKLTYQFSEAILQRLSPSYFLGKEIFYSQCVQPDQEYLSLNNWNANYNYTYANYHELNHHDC
Outline: as §1

ELF4 = ELF4 (Homo sapiens, UniProt Q99607 1-663); settings: protein: recombinant; tags: N-terminal GST; dsDNA, one strand shown
Outline: as §1

ELK4 = target: T9, ELK4 (Homo sapiens, UniProt P28324-2 1-405); settings: protein: recombinant; tags: N-terminal GST; dsDNA, one strand shown
T9 sequence: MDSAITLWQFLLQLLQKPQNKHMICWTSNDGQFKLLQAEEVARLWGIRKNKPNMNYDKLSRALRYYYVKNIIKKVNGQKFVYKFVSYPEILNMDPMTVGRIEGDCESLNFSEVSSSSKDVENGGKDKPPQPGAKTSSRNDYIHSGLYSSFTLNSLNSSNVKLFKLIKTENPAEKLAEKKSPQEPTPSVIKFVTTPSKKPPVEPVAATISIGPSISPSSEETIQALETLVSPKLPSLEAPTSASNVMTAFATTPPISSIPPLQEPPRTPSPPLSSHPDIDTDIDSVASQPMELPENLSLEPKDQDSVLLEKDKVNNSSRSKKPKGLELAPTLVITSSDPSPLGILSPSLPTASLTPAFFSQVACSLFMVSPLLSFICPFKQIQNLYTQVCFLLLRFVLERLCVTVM
Outline: as §1

ETV2 = target: T10, ETV2 (Homo sapiens, UniProt O00321 1-342); settings: protein: recombinant; tags: N-terminal GST; dsDNA, one strand shown
T10 sequence: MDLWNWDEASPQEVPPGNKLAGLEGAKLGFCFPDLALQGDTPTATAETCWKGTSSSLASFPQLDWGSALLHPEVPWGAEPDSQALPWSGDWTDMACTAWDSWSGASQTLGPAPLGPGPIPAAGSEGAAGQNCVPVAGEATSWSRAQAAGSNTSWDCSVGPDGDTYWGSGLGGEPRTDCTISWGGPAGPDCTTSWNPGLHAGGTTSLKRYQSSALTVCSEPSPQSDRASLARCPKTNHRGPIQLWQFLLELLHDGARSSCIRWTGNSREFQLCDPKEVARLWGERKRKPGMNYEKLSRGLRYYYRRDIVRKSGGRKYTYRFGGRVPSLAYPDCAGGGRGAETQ
Outline: as §1

ELF3 = target: T11, ELF3 (Homo sapiens, UniProt P78545 1-371); settings: protein: recombinant; tags: N-terminal GST; dsDNA, one strand shown
T11 sequence: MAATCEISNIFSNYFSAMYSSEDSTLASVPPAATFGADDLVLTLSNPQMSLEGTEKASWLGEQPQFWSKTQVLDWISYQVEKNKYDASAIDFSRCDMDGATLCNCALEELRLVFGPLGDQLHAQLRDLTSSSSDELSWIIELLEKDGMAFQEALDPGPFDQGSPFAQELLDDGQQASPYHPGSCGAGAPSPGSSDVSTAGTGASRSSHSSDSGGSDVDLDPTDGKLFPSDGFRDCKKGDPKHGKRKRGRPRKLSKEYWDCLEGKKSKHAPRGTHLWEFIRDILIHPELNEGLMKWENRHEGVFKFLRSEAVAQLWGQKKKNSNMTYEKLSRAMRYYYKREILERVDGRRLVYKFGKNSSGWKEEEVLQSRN
Outline: as §1

CRX = CRX (Homo sapiens, UniProt O43186 1-299); settings: protein: recombinant; tags: N-terminal GST; dsDNA, one strand shown
Outline: as §1

ETV1 = ETV1 (Homo sapiens, UniProt P50549 1-477); settings: protein: recombinant; tags: N-terminal GST; dsDNA, one strand shown
Outline: as §1

Chain of SPIB (Q01892 whole entry): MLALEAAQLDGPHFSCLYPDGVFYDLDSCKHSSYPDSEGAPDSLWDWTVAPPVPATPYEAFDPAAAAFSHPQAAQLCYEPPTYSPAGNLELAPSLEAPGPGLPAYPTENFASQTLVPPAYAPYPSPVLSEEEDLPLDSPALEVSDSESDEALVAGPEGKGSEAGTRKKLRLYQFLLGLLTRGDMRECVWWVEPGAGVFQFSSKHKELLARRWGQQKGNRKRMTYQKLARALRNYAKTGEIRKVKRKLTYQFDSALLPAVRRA
Chain of ETV1 (P50549 whole entry): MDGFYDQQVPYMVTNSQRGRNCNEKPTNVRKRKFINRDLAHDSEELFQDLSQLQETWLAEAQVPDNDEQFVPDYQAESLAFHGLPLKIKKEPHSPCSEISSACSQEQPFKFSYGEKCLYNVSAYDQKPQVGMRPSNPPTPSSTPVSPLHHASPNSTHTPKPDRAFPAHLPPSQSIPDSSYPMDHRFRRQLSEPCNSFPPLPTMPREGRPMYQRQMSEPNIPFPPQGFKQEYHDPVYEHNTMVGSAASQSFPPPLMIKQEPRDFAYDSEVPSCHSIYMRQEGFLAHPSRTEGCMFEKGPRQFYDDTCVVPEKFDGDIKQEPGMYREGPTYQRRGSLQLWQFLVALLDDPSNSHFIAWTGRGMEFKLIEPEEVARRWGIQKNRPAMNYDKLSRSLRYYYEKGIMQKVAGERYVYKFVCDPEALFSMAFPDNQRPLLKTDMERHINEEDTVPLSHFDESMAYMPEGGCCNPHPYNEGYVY
Chain of ELF1 (P32519 whole entry): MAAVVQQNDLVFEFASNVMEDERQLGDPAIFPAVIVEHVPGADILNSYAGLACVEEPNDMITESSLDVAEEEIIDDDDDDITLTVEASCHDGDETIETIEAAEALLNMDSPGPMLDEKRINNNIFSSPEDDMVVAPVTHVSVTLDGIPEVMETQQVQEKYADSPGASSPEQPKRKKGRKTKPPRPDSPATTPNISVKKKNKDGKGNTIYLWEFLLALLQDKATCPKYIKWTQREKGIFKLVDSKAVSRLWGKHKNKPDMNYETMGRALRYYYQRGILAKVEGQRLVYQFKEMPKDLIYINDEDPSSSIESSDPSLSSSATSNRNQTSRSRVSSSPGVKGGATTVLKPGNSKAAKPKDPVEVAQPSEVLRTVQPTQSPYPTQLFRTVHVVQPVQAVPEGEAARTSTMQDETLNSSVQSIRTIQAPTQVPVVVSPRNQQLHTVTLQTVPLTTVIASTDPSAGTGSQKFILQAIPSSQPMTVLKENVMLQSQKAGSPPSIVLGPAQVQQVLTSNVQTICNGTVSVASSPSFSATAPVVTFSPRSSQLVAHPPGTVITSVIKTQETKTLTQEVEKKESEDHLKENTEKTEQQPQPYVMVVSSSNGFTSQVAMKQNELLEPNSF
Chain of CRX (O43186 whole entry): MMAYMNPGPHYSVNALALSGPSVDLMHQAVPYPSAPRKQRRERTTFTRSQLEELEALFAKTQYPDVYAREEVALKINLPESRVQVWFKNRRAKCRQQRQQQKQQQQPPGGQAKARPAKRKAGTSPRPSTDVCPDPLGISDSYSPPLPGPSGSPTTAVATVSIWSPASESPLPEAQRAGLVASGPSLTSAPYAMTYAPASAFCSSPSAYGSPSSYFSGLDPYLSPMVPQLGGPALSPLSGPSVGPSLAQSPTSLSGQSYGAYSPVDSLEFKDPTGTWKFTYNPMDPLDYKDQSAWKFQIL
Chain of ELF4 (Q99607 whole entry): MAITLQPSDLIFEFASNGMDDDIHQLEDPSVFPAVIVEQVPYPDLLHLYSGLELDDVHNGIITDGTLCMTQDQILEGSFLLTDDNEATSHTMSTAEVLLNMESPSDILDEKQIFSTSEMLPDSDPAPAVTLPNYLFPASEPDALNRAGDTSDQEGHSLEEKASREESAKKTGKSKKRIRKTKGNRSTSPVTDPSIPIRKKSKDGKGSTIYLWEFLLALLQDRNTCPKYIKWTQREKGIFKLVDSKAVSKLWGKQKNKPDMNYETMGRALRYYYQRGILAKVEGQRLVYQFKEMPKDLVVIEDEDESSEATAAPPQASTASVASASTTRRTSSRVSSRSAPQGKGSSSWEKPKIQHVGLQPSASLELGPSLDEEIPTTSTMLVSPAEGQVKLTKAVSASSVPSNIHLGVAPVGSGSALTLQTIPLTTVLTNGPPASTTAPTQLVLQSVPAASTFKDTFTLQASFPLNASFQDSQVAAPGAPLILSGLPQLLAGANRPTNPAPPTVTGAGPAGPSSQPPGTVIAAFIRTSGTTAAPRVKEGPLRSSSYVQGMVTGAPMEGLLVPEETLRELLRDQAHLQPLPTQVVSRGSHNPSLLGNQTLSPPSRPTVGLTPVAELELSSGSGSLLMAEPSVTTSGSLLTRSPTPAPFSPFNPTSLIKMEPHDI
Chain of ETV5 (P41161 whole entry): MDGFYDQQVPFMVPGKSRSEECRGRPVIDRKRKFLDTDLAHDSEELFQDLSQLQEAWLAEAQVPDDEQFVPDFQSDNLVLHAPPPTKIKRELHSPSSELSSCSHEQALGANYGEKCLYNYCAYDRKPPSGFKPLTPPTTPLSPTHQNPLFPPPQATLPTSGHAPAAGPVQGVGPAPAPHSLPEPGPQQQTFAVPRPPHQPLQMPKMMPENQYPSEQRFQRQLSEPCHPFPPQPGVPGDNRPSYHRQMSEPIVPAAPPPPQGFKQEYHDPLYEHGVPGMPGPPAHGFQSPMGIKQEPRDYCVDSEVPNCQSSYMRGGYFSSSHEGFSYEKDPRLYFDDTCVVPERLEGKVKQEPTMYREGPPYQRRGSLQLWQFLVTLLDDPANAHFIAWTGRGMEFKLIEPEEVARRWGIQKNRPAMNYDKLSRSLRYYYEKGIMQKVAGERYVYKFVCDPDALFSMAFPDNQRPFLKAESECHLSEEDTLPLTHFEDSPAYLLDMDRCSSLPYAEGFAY
Chain of HSF1 (Q00613 whole entry): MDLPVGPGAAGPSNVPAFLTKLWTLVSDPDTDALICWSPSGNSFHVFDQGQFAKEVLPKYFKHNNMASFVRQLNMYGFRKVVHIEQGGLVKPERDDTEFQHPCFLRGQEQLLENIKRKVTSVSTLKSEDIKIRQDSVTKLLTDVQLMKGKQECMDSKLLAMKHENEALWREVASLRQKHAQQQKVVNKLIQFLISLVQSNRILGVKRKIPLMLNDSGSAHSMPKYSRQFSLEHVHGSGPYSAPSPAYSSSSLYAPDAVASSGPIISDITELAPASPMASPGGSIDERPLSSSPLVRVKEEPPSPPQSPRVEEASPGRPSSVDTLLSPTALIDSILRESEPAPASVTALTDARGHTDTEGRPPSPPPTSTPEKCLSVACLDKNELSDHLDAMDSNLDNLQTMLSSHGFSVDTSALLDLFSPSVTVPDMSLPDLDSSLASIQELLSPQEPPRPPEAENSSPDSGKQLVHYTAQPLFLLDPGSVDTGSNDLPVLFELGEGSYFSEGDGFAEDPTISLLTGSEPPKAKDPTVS

Sequence: ATTTGT
- binding signal (FLI1): 1.36 fold enrichment (6-mer frequency, TF over GST control)
- binding signal (ELK1): 1.36 fold enrichment (6-mer frequency, TF over GST control)
- binding signal (GABPA): 1.34 fold enrichment (6-mer frequency, TF over GST control)
- binding signal (ERG): 1.28 fold enrichment (6-mer frequency, TF over GST control)
- binding signal (ELF1): 1.31 fold enrichment (6-mer frequency, TF over GST control)
- binding signal (EHF): 1.3 fold enrichment (6-mer frequency, TF over GST control)
- binding signal (SPI1): 1.26 fold enrichment (6-mer frequency, TF over GST control)
- binding signal (SPIB): 1.27 fold enrichment (6-mer frequency, TF over GST control)
- binding signal (ELK3): 1.24 fold enrichment (6-mer frequency, TF over GST control)
- binding signal (FEV): 1.34 fold enrichment (6-mer frequency, TF over GST control)
- binding signal (ETV5): 1.41 fold enrichment (6-mer frequency, TF over GST control)
- binding signal (HSF1): 1.33 fold enrichment (6-mer frequency, TF over GST control)
- binding signal (SPIC): 1.35 fold enrichment (6-mer frequency, TF over GST control)
- binding signal (ELF4): 1.32 fold enrichment (6-mer frequency, TF over GST control)
- binding signal (ELK4): 1.45 fold enrichment (6-mer frequency, TF over GST control)
- binding signal (ETV2): 1.44 fold enrichment (6-mer frequency, TF over GST control)
- binding signal (ELF3): 1.41 fold enrichment (6-mer frequency, TF over GST control)
- binding signal (CRX): 1.58 fold enrichment (6-mer frequency, TF over GST control)
- binding signal (ETV1): 1.23 fold enrichment (6-mer frequency, TF over GST control)

From PMC7862700, “An all-to-all approach to the identification of sequence-specific readers for epigenetic DNA modifications on cytosine”
